Results reported in PubChem BioAssay (NCI).
Compounds without any hit were thinned out: in the full panel of roughly 83,000, 20% have a hit.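 Assay: single dose, 48 h. Readout: percent growth (0 = no net growth; negative = cell death). Active: <10.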 Active and inactive are the calls of the source.

Columns and labels:
Test in all cases: NCI-60 one-dose screen, 48 h (100 = growth as untreated, 0 = no growth, -100 = all killed)
Conditions in all cases: 10 µM unless noted
RPMI-8226 leukemia = test system: RPMI-8226 leukemia
OVCAR-8 ovarian = test system: OVCAR-8 ovarian
OVCAR-5 ovarian = test system: OVCAR-5 ovarian
OVCAR-4 ovarian = test system: OVCAR-4 ovarian
SK-OV-3 ovarian = test system: SK-OV-3 ovarian
IGROV1 ovarian = test system: IGROV1 ovarian
OVCAR-3 ovarian = test system: OVCAR-3 ovarian
HS 578T breast = test system: HS 578T breast
NCI/ADR-RES ovarian = test system: NCI/ADR-RES ovarian
T-47D breast = test system: T-47D breast

Measured: growth

OCCOc1c(Cl)cc(Cl)cc1Cl
inactive: RPMI-8226 leukemia 119% | OVCAR-8 ovarian 104% | OVCAR-5 ovarian 92.6% | OVCAR-4 ovarian 98.1% | SK-OV-3 ovarian 106% | IGROV1 ovarian 115% | OVCAR-3 ovarian 118% | HS 578T breast 98.4% | NCI/ADR-RES ovarian 102% | T-47D breast 109%

O=C(/C(=N/O)S(=O)(=O)c1ccccc1)c1cccs1
inactive: RPMI-8226 leukemia 101% | OVCAR-8 ovarian 104% | OVCAR-5 ovarian 118% | OVCAR-4 ovarian 113% | SK-OV-3 ovarian 94% | IGROV1 ovarian 109% | OVCAR-3 ovarian 109% | HS 578T breast 118% | NCI/ADR-RES ovarian 97.3% | T-47D breast 93.2%

Cc1cc(NC(=O)c2ccc(N)cc2)ccc1N=Nc1ccc2c(O)c(N=Nc3ccc(Cl)c(S(=O)(=O)O)c3)c(S(=O)(=O)O)cc2c1
inactive: RPMI-8226 leukemia 65.6% | OVCAR-8 ovarian 70.2% | OVCAR-5 ovarian 92.2% | OVCAR-4 ovarian 106% | SK-OV-3 ovarian 88.6% | IGROV1 ovarian 73% | OVCAR-3 ovarian 85.9% | HS 578T breast 103% | NCI/ADR-RES ovarian 76.1% | T-47D breast 70.9%

CCCc1cc(=O)n2c(C(=O)Nc3ccccc3OC)c(C(=O)Nc3ccc(F)cc3)sc2n1
inactive: RPMI-8226 leukemia 30.5% [30 µM] | OVCAR-8 ovarian 18.5% [30 µM] | OVCAR-5 ovarian 57.8% [30 µM] | OVCAR-4 ovarian 36.2% [30 µM] | SK-OV-3 ovarian 29.9% [30 µM] | OVCAR-3 ovarian 51.3% [30 µM] | NCI/ADR-RES ovarian 24.8% [30 µM] | T-47D breast 85.4% [30 µM]
active: IGROV1 ovarian -12.6% [30 µM] | HS 578T breast 9.91% [30 µM]

Nc1c2ccccc2nc2ccccc12 (tested in a mixture with another compound)
inactive: OVCAR-5 ovarian 15.6% | OVCAR-4 ovarian 19% | SK-OV-3 ovarian 32.6% | IGROV1 ovarian 22.9% | OVCAR-3 ovarian 32.6% | HS 578T breast 42.9% | NCI/ADR-RES ovarian 19.4% | T-47D breast 28.9%
active: RPMI-8226 leukemia 7.88% | OVCAR-8 ovarian 4.39%

CCC1(c2ccccc2)Oc2ccccc2-n2c(C#N)c3ccccc3c2C1=O (stereo not given)
inactive: RPMI-8226 leukemia 92.6% | OVCAR-8 ovarian 98.4% | OVCAR-5 ovarian 108% | OVCAR-4 ovarian 99.8% | SK-OV-3 ovarian 91.4% | IGROV1 ovarian 93.9% | OVCAR-3 ovarian 103% | HS 578T breast 105% | NCI/ADR-RES ovarian 95.6% | T-47D breast 91.7%

CCCCCCC/C(=N\N=C(N)N)c1ccc(O)cc1
inactive: RPMI-8226 leukemia 11% | OVCAR-8 ovarian 60.4% | OVCAR-5 ovarian 58.3% | OVCAR-4 ovarian 36.2% | SK-OV-3 ovarian 46.8% | IGROV1 ovarian 33.6% | OVCAR-3 ovarian 35.8% | HS 578T breast 57.3% | NCI/ADR-RES ovarian 69.9%
active: T-47D breast -31.6%

CO[C@H]1CC(O[C@@H]2/C(C)=C/C[C@@H]3C[C@@H](C[C@]4(CC[C@H](C)[C@@H](C5CCCCC5)O4)O3)OC(=O)[C@@H]3C=C(C)/C(=N/O)[C@H]4OC/C(=C\C=C\[C@@H]2C)[C@]43O)O[C@@H](C)C1O (stereo not given in full)
active: RPMI-8226 leukemia -28.8% | OVCAR-8 ovarian -51.3% | OVCAR-5 ovarian -83% | OVCAR-4 ovarian -88.5% | SK-OV-3 ovarian -98.4% | IGROV1 ovarian -47.4% | OVCAR-3 ovarian -98.3% | HS 578T breast -43.7% | NCI/ADR-RES ovarian -76.3% | T-47D breast -78.1%

c1coc([C@@H]2C[C@@H]3Cc4ccc5ccccc5c4N2O3)c1
inactive: RPMI-8226 leukemia 97.3% | OVCAR-8 ovarian 99.4% | OVCAR-5 ovarian 90.8% | OVCAR-4 ovarian 92.4% | SK-OV-3 ovarian 103% | IGROV1 ovarian 113% | OVCAR-3 ovarian 114% | HS 578T breast 110% | NCI/ADR-RES ovarian 99.8% | T-47D breast 104%

CC(CCC(=O)O)(NC(=O)c1ccc([N+](=O)[O-])cc1)C(=O)O (stereo not given)
inactive: RPMI-8226 leukemia 116% | OVCAR-8 ovarian 102% | OVCAR-5 ovarian 118% | OVCAR-4 ovarian 111% | SK-OV-3 ovarian 96% | IGROV1 ovarian 115% | OVCAR-3 ovarian 108% | HS 578T breast 105% | NCI/ADR-RES ovarian 108% | T-47D breast 93.7%

Cc1ccccc1-c1cc(Cc2ccccc2O)c(=O)[nH]n1
inactive: RPMI-8226 leukemia 78.6% | OVCAR-8 ovarian 91.8% | OVCAR-5 ovarian 118% | OVCAR-4 ovarian 106% | SK-OV-3 ovarian 253% | IGROV1 ovarian 86.6% | OVCAR-3 ovarian 100% | HS 578T breast 104% | NCI/ADR-RES ovarian 111% | T-47D breast 200%

CC[C@@H]1OC(=O)[C@H](C)[C@@H](O[C@H]2C[C@@](C)(OC)[C@@H](O)[C@H](C)O2)[C@H](C)[C@@H](O[C@@H]2O[C@H](C)C[C@H](N(C)C)[C@H]2O)[C@](C)(O)C[C@@H](C)[C@@H]2N[C@@H](COCCOC)O[C@H]([C@H]2C)[C@]1(C)O
inactive: RPMI-8226 leukemia 88.8% | OVCAR-8 ovarian 102% | OVCAR-5 ovarian 105% | OVCAR-4 ovarian 106% | SK-OV-3 ovarian 109% | IGROV1 ovarian 108% | OVCAR-3 ovarian 124% | HS 578T breast 115% | NCI/ADR-RES ovarian 101% | T-47D breast 105%

CC(C)[C@]12O[C@H]1[C@@H]1O[C@]13[C@]1(O[C@H]1C[C@H]1C4=C(CC[C@@]13C)C(=O)OC4)[C@@H]2OC(=O)CN(C)C
inactive: RPMI-8226 leukemia 14.7% | OVCAR-8 ovarian 14.9% | OVCAR-5 ovarian 26.7% | OVCAR-4 ovarian 21.1% | SK-OV-3 ovarian 52.1% | T-47D breast 27.2%
active: IGROV1 ovarian -17.1% | OVCAR-3 ovarian -1.74% | HS 578T breast -0.647% | NCI/ADR-RES ovarian -5.71%

COC1=CC(c2ccc[nH]2)=N/C1=C\c1[nH]c(C)c(C(=O)CCC(=O)Oc2ccc3c(c2)CCC2C3CC[C@]3(C)C(=O)CC[C@@H]23)c1C (stereo not given in full)
inactive: RPMI-8226 leukemia 68.3% | OVCAR-8 ovarian 80.8% | OVCAR-5 ovarian 55.6% | OVCAR-4 ovarian 67.7% | SK-OV-3 ovarian 85.5% | IGROV1 ovarian 79.5% | OVCAR-3 ovarian 89.1% | HS 578T breast 69.8% | NCI/ADR-RES ovarian 82.3% | T-47D breast 79.2%

O=C1/C(=C/c2ccc3cccc(Cl)c3n2)SC(=S)N1CCc1ccc(O)cc1
inactive: RPMI-8226 leukemia 82.2% | OVCAR-8 ovarian 92.3% | OVCAR-5 ovarian 106% | OVCAR-4 ovarian 96.6% | SK-OV-3 ovarian 93.2% | IGROV1 ovarian 47% | OVCAR-3 ovarian 75.7% | HS 578T breast 73.8% | NCI/ADR-RES ovarian 93% | T-47D breast 65.5%

Cc1c(C(N)=O)sc2nc(SCC(=O)Nc3ccc(Cl)cc3)n(-c3ccccc3)c(=O)c12
inactive: RPMI-8226 leukemia 112% | OVCAR-8 ovarian 118% | OVCAR-5 ovarian 93.9% | OVCAR-4 ovarian 101% | SK-OV-3 ovarian 105% | IGROV1 ovarian 20.6% | OVCAR-3 ovarian 131% | HS 578T breast 348% | NCI/ADR-RES ovarian 97.2% | T-47D breast 91.1%

CC(=O)c1nc2ccccc2n1CCn1cc(CC(N)C(=O)O)c2ccccc21 (stereo not given)
inactive: RPMI-8226 leukemia 90% | OVCAR-8 ovarian 99% | OVCAR-5 ovarian 96.9% | OVCAR-4 ovarian 98.8% | SK-OV-3 ovarian 108% | IGROV1 ovarian 99.1% | OVCAR-3 ovarian 108% | HS 578T breast 109% | NCI/ADR-RES ovarian 97.5% | T-47D breast 106%

CCOc1ccccc1C(=O)OCC(=O)Nc1cccc(S(=O)(=O)N(C)C)c1
inactive: RPMI-8226 leukemia 85.8% | OVCAR-8 ovarian 92.9% | OVCAR-5 ovarian 94.9% | OVCAR-4 ovarian 95.2% | SK-OV-3 ovarian 129% | IGROV1 ovarian 98.5% | OVCAR-3 ovarian 126% | HS 578T breast 95.3% | NCI/ADR-RES ovarian 96.8% | T-47D breast 66.5%

COc1cc(OC)c2sc(-c3ccc(-n4cncc4-c4ccc(N)cc4)cc3)nc2c1
inactive: RPMI-8226 leukemia 64% | OVCAR-8 ovarian 77.4% | OVCAR-5 ovarian 100% | OVCAR-4 ovarian 63.1% | SK-OV-3 ovarian 120% | IGROV1 ovarian 104% | OVCAR-3 ovarian 77.6% | HS 578T breast 103% | NCI/ADR-RES ovarian 68.9% | T-47D breast 60.6%

COc1cc2c(-c3nc4cc(Cl)c(F)cc4s3)cc(=O)oc2c(C)c1OC
active: RPMI-8226 leukemia -56% | OVCAR-8 ovarian -58.8% | OVCAR-5 ovarian -65.5% | OVCAR-4 ovarian -92.9% | SK-OV-3 ovarian -85% | IGROV1 ovarian -43.6% | OVCAR-3 ovarian -98.6% | HS 578T breast -0.186% | NCI/ADR-RES ovarian -10% | T-47D breast -14.1%

CCC1=C(c2ccc(OC)cc2)C(C)(C)Oc2cc(O)c(CN3CCCC3)cc21
inactive: RPMI-8226 leukemia 57.5% | OVCAR-8 ovarian 95.4% | OVCAR-5 ovarian 81.9% | OVCAR-4 ovarian 99.3% | SK-OV-3 ovarian 89.2% | IGROV1 ovarian 87.1% | OVCAR-3 ovarian 83.4% | HS 578T breast 86% | NCI/ADR-RES ovarian 84.6% | T-47D breast 68.2%

O=C1OC(c2ccc(-c3ccccc3)cc2)=C/C1=C/c1cccs1
inactive: RPMI-8226 leukemia 138% | OVCAR-8 ovarian 78.9% | OVCAR-5 ovarian 98.5% | OVCAR-4 ovarian 65.5% | SK-OV-3 ovarian 128% | IGROV1 ovarian 93% | OVCAR-3 ovarian 89.2% | HS 578T breast 98.4% | NCI/ADR-RES ovarian 86.5% | T-47D breast 33.6%

COc1ccc(C(=O)C(C)Br)cc1OC (stereo not given)
inactive: RPMI-8226 leukemia 85.5% | OVCAR-8 ovarian 88.3% | OVCAR-5 ovarian 84.7% | OVCAR-4 ovarian 84% | SK-OV-3 ovarian 115% | IGROV1 ovarian 76.5% | OVCAR-3 ovarian 61.5% | HS 578T breast 95.2% | NCI/ADR-RES ovarian 96.1% | T-47D breast 82.6%

N#Cc1c(N)[nH]c(S)c1C#N
inactive: RPMI-8226 leukemia 107% | OVCAR-8 ovarian 101% | OVCAR-5 ovarian 99.7% | OVCAR-4 ovarian 109% | SK-OV-3 ovarian 100% | IGROV1 ovarian 107% | OVCAR-3 ovarian 120% | HS 578T breast 104% | NCI/ADR-RES ovarian 116% | T-47D breast 89.3%

Cc1cc(=O)n2n1-c1ccc(Cl)cc1NC(=O)C2
inactive: RPMI-8226 leukemia 99.2% | OVCAR-8 ovarian 97% | OVCAR-5 ovarian 103% | OVCAR-4 ovarian 98.8% | SK-OV-3 ovarian 109% | IGROV1 ovarian 112% | OVCAR-3 ovarian 108% | HS 578T breast 117% | NCI/ADR-RES ovarian 108% | T-47D breast 118%

COc1cc(OC)c2cc(C(=O)O)c(=O)oc2c1
inactive: RPMI-8226 leukemia 43% | OVCAR-8 ovarian 94.4% | OVCAR-5 ovarian 106% | OVCAR-4 ovarian 130% | SK-OV-3 ovarian 99.9% | IGROV1 ovarian 55.2% | OVCAR-3 ovarian 102% | HS 578T breast 134% | NCI/ADR-RES ovarian 112% | T-47D breast 99.4%
